Measurements reported in PubChem BioAssay AID1159580 (chemical genetic matrix, 2015).
Among all 5,500 compounds or so, about 2,000 (36%) were called active. Inconclusive results (about 18%) are left out. No stated cut-off is given here; in the data, active means normalized growth mostly below about 0.91 (no sharp cut-off); inconclusive means no clear call, values can overlap the other calls; inactive means mostly above about 0.92. The list shows a part of the results.

Assay: chemical genetic growth profiling, strain panel (AID 1159580);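 further: tested at 20 µM; growth read once vehicle control cultures reached saturation at 30 °C; 1 = growth at the plate median or of vehicle wells; lower values mean less growth of the strain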
Details: S. cerevisiae deletion strains, growth OD
[1] = locus YHR030C, strain SLT2, hits give low values
[2] = locus YHR079C, strain IRE1, hits give low values
[3] = locus YJL095W, strain BCK1, hits give low values
[4] = locus YJR066W, strain TOR1, hits give low values
[5] = locus YLR113W, strain HOG1, hits give low values
[6] = locus YNL183C, strain NPR1, hits give low values
[7] = locus YOR231W, strain MKK1, hits give low values
[8] = locus YPL256C, strain CLN2, hits give low values

Measured: normalized growth

C=C[C@@]1(C)CC(=O)[C@@]2(O)[C@](C)(O1)[C@@H](O)[C@@H](O)C1C(C)(C)CC[C@H](O)[C@@]12C (stereo partly specified)
inactive: [1] 0.962 | [2] 0.971 | [3] 0.989 | [4] 0.957 | [5] 0.992 | [6] 0.995 | [7] 0.992 | [8] 0.976

O=C1OC(CN2CCOCC2)CN1/N=C\c1ccc([N+](=O)[O-])o1 (stereo unspecified)
inactive: [1] 0.93 | [2] 0.948 | [3] 0.952 | [4] 0.844 | [5] 1.03 | [6] 0.856 | [7] 0.931 | [8] 0.961
